The source of these data is PubChem BioAssay AID1851 (National Center for Advancing Translational Sciences (NCATS), 2009).

The structures appear in SMILES notation. Screen size: about 16,000 compounds; about 2,600 (16%) were called active. Not shown: some 20% with an inconclusive outcome. Only a sample is shown. Values without a mark were called inactive. Calls follow the shape of the dose curve; as a rule, active = well fitted curve in the direction sought with a large enough effect; inconclusive = small, poorly fitted or top-dose-only effect, or effect the other way; inactive = no such curve, though single readings can be large or run the other way.

Usually AC50 stands for the concentration giving half of the maximal activity seen.
% is scaled to controls: 0 for no effect and ±100 for the full control effect.

Sequence of Cytochrome P450 2D6 (Homo sapiens) (P10635 whole entry, looked up): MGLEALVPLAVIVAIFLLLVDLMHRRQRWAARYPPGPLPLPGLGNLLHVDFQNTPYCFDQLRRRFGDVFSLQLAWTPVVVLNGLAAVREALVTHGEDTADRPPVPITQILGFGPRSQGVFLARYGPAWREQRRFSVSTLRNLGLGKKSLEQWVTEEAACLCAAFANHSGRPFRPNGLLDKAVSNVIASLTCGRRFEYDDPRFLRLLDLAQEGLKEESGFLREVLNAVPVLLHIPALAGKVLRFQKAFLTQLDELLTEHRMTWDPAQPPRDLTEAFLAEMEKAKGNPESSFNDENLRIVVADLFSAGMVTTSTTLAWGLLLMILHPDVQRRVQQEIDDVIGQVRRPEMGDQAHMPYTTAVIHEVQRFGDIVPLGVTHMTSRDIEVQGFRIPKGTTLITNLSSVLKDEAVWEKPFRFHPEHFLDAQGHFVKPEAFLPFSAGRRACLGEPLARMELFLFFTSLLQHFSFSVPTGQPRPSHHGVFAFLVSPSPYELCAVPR

The experiment concerns the target Cytochrome P450 2D6 (Homo sapiens) (UniProt P10635). Nature of the experiment: Cytochrome panel assay with activity outcomes. Particulars: recombinant CYP, pro-luciferin dealkylation, luminescence, p450-cyp2d6; series mostly up to 57.1 µM; activity, negative = inhibition: at the top concentration.
`Cc1ccccc1S(=O)(=O)Oc1ccccc1C(=O)Oc1ccccc1`: the “activity, negative = inhibition” value was -7.88%.
For the compound `CCCCNC(=O)CCn1c(=S)[nH]c2cc3c(cc2c1=O)OCO3`, the “activity, negative = inhibition” value was -7.86%.
Regarding `CC1=N[C@@](C)(COC(=O)[C@]2(C)N[C@](C)(CO)CO2)COC1=O`, the activity, negative = inhibition is 10% [at 11.4 µM].
Regarding `COc1ccc(Cc2nnc(NC(=O)c3ccc(Cl)c([N+](=O)[O-])c3)s2)cc1`, the “activity, negative = inhibition” value is 9.11%.
For the compound `CN1CCC(=C2c3ccccc3C=Cc3ccccc32)CC1`, the AC50 is 2.51 µM (active).
Take `N=C(N)SCc1cccc2c(=O)cc(-c3ccccc3)oc12`: the AC50 was 2.51 µM (active).
As to `N[C@@H](Cc1cc(CP(=O)(O)O)cc(-c2ccccc2Cl)c1)C(=O)O`, the “activity, negative = inhibition” value is 1.24%.
The same measure, in the same setting: in the case of `O=C(c1ccc2nc3ccc(Cl)cc3c(=O)n2c1)N1CCOCC1` it was -14.8%; in that of `CN1CCN(c2ccncc2S(=O)(=O)N2CCN(C)CC2)CC1`, 0.642% [at 11.4 µM].
With `CO[C@H]1COC(=O)[C@@H](CCSC)NC(=O)C/C=C\[C@@H](C)[C@H](OC)COC(=O)[C@@H](OCc2ccccc2)/C=C\[C@@H]1C`, the activity, negative = inhibition is -4.06% [at 11.4 µM].
`COc1ccc2c(c1[N+](=O)[O-])CCC/C2=N/OC(=O)c1cccc2ccccc12`: the “activity, negative = inhibition” value is -1.88%.
Regarding `COC(=O)N1CCC2(CCCN(C(c3ccccc3)c3ccccc3)C2)CC1`, the AC50 is 10 µM (active).
With `O=C(CSc1ccc(Cl)cc1)Nc1ccc(N2CCN(c3ccccc3)CC2)c(F)c1`, the “activity, negative = inhibition” value is -1.75%.
As to `CCC1=NN(C(=O)CCc2ccccc2)C(O)(C(F)(F)F)C1` (stereo not drawn), the “activity, negative = inhibition” value was -38.3%.
On to `O=C(Nc1nnc(-c2ccc(Cl)cc2)o1)Nc1ccccc1Cl`, for which the “activity, negative = inhibition” value is 6%.
Turning to `Cn1c(=O)c(-c2cccs2)nc2cncnc21`, the “activity, negative = inhibition” value was -5.04%.
As to `COc1ccc(-c2cn3c(C)c(C(=O)NCCN4CCOCC4)sc3n2)cc1`, the “activity, negative = inhibition” value was 8.62%.
Regarding `CC(=O)NCCNc1nc(-c2ccccc2Cl)nc2ccccc12`, the AC50 was 12.6 µM (active).
For the compound `COc1ccc(-n2c(=O)c(-c3cccs3)nc3cnc(N4CCN(C)CC4)nc32)cc1`, the “activity, negative = inhibition” value is 0.52%.
For the compound `O=S(=O)(NCc1cn2ccsc2n1)c1ccc(Oc2ccccc2)cc1`, the “activity, negative = inhibition” value is -5.31%.
On the same count and under the same terms, in the case of `COc1cccc(Sc2cc(N3CCOCC3)nc(-c3ccccc3)n2)c1` it was -3.46%.
On to `Nc1nc(N)nc(CC(=O)O)n1`, for which the activity, negative = inhibition is -1.79% [at 11.4 µM].
Regarding `O=C(CCN1C(=O)C2C3C=CC(C3)C2C1=O)Nc1c(F)cccc1F` (stereo not drawn), the “activity, negative = inhibition” value was -4.03%.
With `COc1ccc(N2CCN(c3nc(Nc4ccc(F)cc4)nc(OC)n3)CC2)cc1`, the “activity, negative = inhibition” value was 0.148%.
Same read-out and setting: in the case of `O=C(O)CNCCc1ccccc1` it was 3.94% [at 11.4 µM].
Consider `CCN(CC(=O)Nc1ccc([N+](=O)[O-])cc1OC)c1ccccc1`, for which the AC50 is 14.1 µM (active).
In the case of `COc1ccccc1OCc1ccc(C(=O)N(C)C)o1`, the “activity, negative = inhibition” value is -26.7%.
Consider `CC(C)CN(CC#N)CC(C)C`, for which the activity, negative = inhibition was 1.21% [at 11.4 µM].
In the case of `CC(C)CN1CC[C@@]2(CCCN(C(=O)c3csnn3)C2)C1`, the AC50 was 0.501 µM (active).
The same measure, in the same setting: in the case of `C=CCOC(=O)C1=C(C)NC(SCC(=O)OCC)=C(C#N)C1c1ccc(C)cc1` (stereo not drawn) it was 14.1 µM (active).
For `CCOC(=O)c1c(NC(C)=O)sc2c(OC)cccc12`, the “activity, negative = inhibition” value was 3.56%.
`CC(C)CC(=O)N1CCC(N2CCN(c3ccccc3)CC2)CC1`: the “activity, negative = inhibition” value was -26.8%.
Regarding `O=C(O)CONC(=O)c1cc(OCC(F)(F)F)ccc1OCC(F)(F)F`, the “activity, negative = inhibition” value was 20.2%.
Same read-out and setting: in the case of `COc1cccc(Nc2ncc3nc(CCc4ccccc4)c(=O)n(C4CC4)c3n2)c1` it was -14.9%; in that of `O=C(COc1ccc([N+](=O)[O-])cc1)NCc1ccccc1`, -28.4%.
Regarding `Cc1ccc(OCC(O)Cn2c3ccccc3c3ccccc32)cc1` (stereo not drawn), the AC50 was 6.31 µM (active).
Turning to `CC(=O)OC[C@H]1O[C@@H](O/N=C\[C@@H](C)[C@H](OCc2ccccc2)C(C)C)[C@H](OC(C)=O)[C@@H](OC(C)=O)[C@H]1OC(C)=O`, the AC50 was 3.98 µM (active).
As to `c1ccc(-c2n[nH]c(-c3ccccc3)c2-c2nc3ccccc3[nH]2)cc1`, the AC50 result was “inactive”.
On to `Clc1ccc(CO[C@@H](Cn2ccnc2)c2ccc(Cl)cc2Cl)cc1`, for which the AC50 was 0.2 µM (active).
Turning to `O=C(/C=C/c1ccccc1)NNC(=O)c1cccnc1`, the “activity, negative = inhibition” value was -3.07%.
For `COc1ccccc1NC(=O)N1CCC(c2nnc(SCC(N)=O)n2C)CC1`, the “activity, negative = inhibition” value is 7.79%.
In the case of `NC(=O)CN1CCOCCOCCOCCOCCOCC1`, the “activity, negative = inhibition” value is -5.95%.
`CC1=NC(C)(C)Cc2ccccc21`: the AC50 was 14.1 µM (active).
`c1cncc(-c2nc(NCc3cccs3)c3ccccc3n2)c1`: the AC50 is 6.31 µM (active).
As to `Cc1noc(C)c1C(=O)N1CCC2(CC1)CN(c1ccccc1)C2`, the “activity, negative = inhibition” value was -7.99%.
Regarding `CC(C)(CO)[C@H](O)C(=O)NCCCO`, the activity, negative = inhibition was 2.25% [at 25.6 µM].
Regarding `C=CC[C@@H]1C=C[C@@H](O/N=C\C[C@@H]2C=C[C@H](OC(C)=O)[C@H](COC(C)=O)O2)[C@@H](CO)O1`, the activity, negative = inhibition is -12% [at 11.4 µM].
As to `O=C(c1ccc(Br)cc1)c1cc([N+](=O)[O-])ccc1N1CCCCC1`, the “activity, negative = inhibition” value is -4.02%.
`O=C(N/N=C/c1c[nH]c2ccccc12)c1cc(-c2ccc(-c3ccccc3)cc2)n[nH]1`: the “activity, negative = inhibition” value was -8.44%.
In the case of `CC(=O)NC1(c2cccc(F)c2)CCN(CC(=O)NC2CCCCC2)CC1`, the “activity, negative = inhibition” value is -8.39%.
Turning to `c1ccc(-c2noc(-c3ccc4ccccc4c3)n2)cc1`, the “activity, negative = inhibition” value was -26.1%.
As for `CC(C)c1ccc(/C(C(=O)O)=C(\O)C(=O)O)cc1`, the activity, negative = inhibition is 0.432% [at 11.4 µM].
Same read-out and setting: under `O=c1c(-c2cccs2)nc2cnc(N3CCNCC3)nc2n1Cc1cccs1` stands 0.531%.
